From PubChem BioAssay (NCI)
The panel holds about 83,000 compounds, 20% with a hit somewhere; the sample as a whole holds those more often.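 Single-concentration screen, 48 h exposure, 96-well plates. Endpoint: percent growth. Below 10 = active.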 Unmarked numbers belong to inactive results. The source made the active and inactive calls.

Tests used:
Assay in all cases: NCI-60 one-dose screen, 48 h (100 = growth as untreated, 0 = no growth, -100 = all killed)
Details in all cases: 10 µM unless noted
T-47D breast = system: T-47D breast
BT-549 breast = system: BT-549 breast
MDA-MB-435 melanoma = system: MDA-MB-435 melanoma
SW-620 colon = system: SW-620 colon
MCF7 breast = system: MCF7 breast
HCT-116 colon = system: HCT-116 colon
HCC-2998 colon = system: HCC-2998 colon
KM12 colon = system: KM12 colon

Row | Structure (SMILES) | growth (T-47D breast) | growth (BT-549 breast) | growth (MDA-MB-435 melanoma) | growth (SW-620 colon) | growth (MCF7 breast) | growth (HCT-116 colon) | growth (HCC-2998 colon) | growth (KM12 colon)
1 | CC1=NOCC(=O)N1 | 99.1% | 104% | 100% | 103% | 98.6% | 98.5% | 116% | 107%
2 | COc1cc(Cn2c(-c3ccccc3)cc3c2-c2oncc2CC3)cc(OC)c1OC | 38.1% | 41.2% | -58.1% (active) | 24.3% | 14.1% | 25.3% | 42.7% | 26.2%
3 | CCCCn1cnc(-c2cc(-c3ccccc3)cc(C(F)(F)F)c2)n1 | 93.7% | 100% | 105% | 96% | 99.6% | 96.7% | 108% | 101%
4 | COc1cc(C2CC(c3ccc(Nc4ccnc5cc(Cl)ccc45)cc3)=NN2c2ccccc2)cc(OC)c1OC (centres undefined) | 67.7% | 82.3% | 6.36% (active) | 50.2% | 48% | 54.9% | 67.7% | 47.9%
5 | O=C(O)/C=C(\c1nc2ccc([N+](=O)[O-])cc2[nH]1)c1cc(Cl)ccc1O | 5.42% (active) | 8.6% (active) | 20.5% | 28.6% | 13.4% | 8.05% (active) | 27.8% | 21.3%
6 | COc1ccc(/C=C2\Cc3c(Br)cccc3C2=O)c(OC)c1 | 77.3% | 69.6% | 7.83% (active) | 43.2% | 55.6% | 15% | 84.1% | 46.8%
7 | Cn1c(=O)c2[nH]c(Cc3ccc4c(c3)OCO4)nc2n(C)c1=O | 99.8% | 103% | 107% | 99.8% | 97.7% | 105% | 109% | 108%
8 | CC(C)COC(=O)NC(C)(C)C | 99.6% | 102% | 107% | 99.4% | 90.8% | 105% | 97% | 113%
9 | C/C(CC(=O)NNc1ccc([N+](=O)[O-])cc1)=N\Nc1ccc([N+](=O)[O-])cc1 | 50% | 99.6% | 35.4% | 48.6% | 83.8% | 47.3% | 74.5% | 25.4%
10 | O=C1/C(=C\c2cccn2Cc2ccc(F)cc2)c2ccccc2N1c1c(Cl)cccc1Cl | 19% | 95.6% | 107% | 92% | 12.6% | 70.8% | 81.5% | 54.4%
11 | CCCN(CCC)CC(O)COc1ccccc1C(=O)Nc1ccccc1 (centres undefined) | 97.1% | 87.1% | -21.1% (active) | 36.9% | 79.9% | 50.6% | 79.6% | 48.3%
12 | COc1ccc(C(=O)c2cc(C)c(OC)c(C)c2)cc1OC(=O)CCl | 62.7% | 15.2% | -23.5% (active) | 26.5% | 19.2% | 6.62% (active) | 27% | 12.2%
13 | Cc1ccc(CSCc2ccc(C(=O)NC3CC3)o2)cc1 | 48.4% | 97.9% | 77.7% | 66.2% | 25% | 81.1% | 31.6% | 46.4%
14 | COc1cc(C(=O)/C=C/c2cn(-c3ccccc3)nc2-c2cccc(Nc3ccnc4cc(Cl)ccc34)c2)cc(OC)c1OC | 95.4% | 93.3% | 66.9% | 99.1% | 71.2% | 68.1% | 108% | 93.5%
15 | CCN(CC)Cc1cc(Nc2nc(NC3CCC(N(C)C)CC3)c3ccccc3n2)ccc1OC (centres undefined) | 53.9% | 107% | 39.5% | 61.4% | 40.1% | 60.5% | 81.3% | 61.1%
16 | CCN(CC)c1ccc(C(=N)c2ccc(N(C)C)cc2)cc1 | -13.6% (active) | 28.9% | 2% (active) | -18.6% (active) | 2.36% (active) | 1.67% (active) | 15.4% | -8.02% (active)
17 | O=C1CC2(O)CSc3nc(=O)cc(n32)N1 (centres undefined) | 104% | 107% | 100% | 112% | 96% | 106% | 120% | 102%

Row | Structure (SMILES) | growth (T-47D breast) | growth (BT-549 breast) | growth (MDA-MB-435 melanoma) | growth (SW-620 colon) | growth (MCF7 breast) | growth (HCT-116 colon) | growth (HCC-2998 colon) | growth (KM12 colon)
18 | CCN(CC)c1ccc2nc3c4ccccc4c(=O)cc-3n(-c3ccccc3)c2c1 | -7.93% (active) | -21.7% (active) | -36.3% (active) | 7.92% (active) | -7.24% (active) | -31.7% (active) | -6.62% (active) | -5.68% (active)
19 | O=c1cc(N2CCOCC2)oc2c(-c3ccc4c(c3)OCCO4)csc12 | -15% (active) | 5.39% (active) | 14.7% | 37.6% | 7.92% (active) | 14.4% | 33.2% | 31.7%
20 | CN1CCN(Cc2ccc(NC(=O)c3cncc(C#Cc4ccc(N)nc4)c3)cc2C(F)(F)F)CC1 | 8.16% (active) | 18.7% | 9.96% (active) | -15.3% (active) | 19.9% | 1.86% (active) | 29.8% | 5.75% (active)
21 | Nc1c(C(=O)Nc2cccc(Cl)c2)sc2ncc(Br)cc12 | 62.6% | 68.2% | 71.9% | 61.3% | 84.2% | 23% | 99.7% | 63.8%
22 | CN1CCN(Cc2ccc(NC(=O)c3cccc(C#Cc4cnc(N)c5ncccc45)c3F)cc2C(F)(F)F)CC1 | 79.9% | 62% | -82.7% (active) | -49.9% (active) | -65.1% (active) | -67.5% (active) | 67.3% | 1.2% (active)
23 | Nc1cccc(S(=O)(=O)c2cccc(N)c2)c1 | 104% | 111% | 111% | 115% | 105% | 112% | 126% | 129%
24 | O=C(O)c1ccccc1N=Cc1ccccc1 | 101% | 112% | 95.2% | 107% | 109% | 101% | 102% | 105%
25 | COc1ccc(/C(=C\c2cc(OC)c(OC)c(OC)c2)C(=O)N2CCCNCC2)cc1 | 93.1% | 114% | 111% | 108% | 97.3% | 104% | 99.8% | 110%
26 | COc1ccc(CCN2COc3c([C@@H](C)CCC=C(C)C)ccc(C)c3C2)cc1OC | -23% (active) | 87.9% | 61.4% | 40.4% | 40.6% | 25.9% | -70.3% (active) | 51.8%
27 | Nc1nonc1-c1nc2ccccc2n1Cc1ccc(F)cc1 | 61.3% | 58% | -39.6% (active) | 24.7% | 28.4% | 30.4% | 58.8% | 30.5%
28 | COc1ccc2cc(-c3nc(C)c(C(C)=O)c(-c4ccc(C)cc4)n3)ccc2c1 | 72.1% | 82.3% | 89.1% | 91.3% | 88.3% | 86.3% | 109% | 91.7%
29 | CC(CN1CCN(CCOCCO)CC1)CN1c2ccccc2Sc2ccc(Cl)cc21 (centres undefined) | 62.7% | 79.1% | 22.4% | 63.6% | 55.6% | 37.5% | 39.5% | 28%
30 | CCOC(=O)C(=CNc1ccccc1Cl)C(=O)OCC | 95% | 106% | 76.9% | 98.4% | 93.8% | 97.9% | 102% | 105%
31 | NNC(=O)Cc1ccccc1 | 85% | 108% | 83.7% | 86.2% | 91.5% | 90.6% | 102% | 80.1%
32 | COc1ccc(C(=O)/C=C/c2cn(-c3ccccc3)nc2-c2cccc(Nc3ccnc4cc(Cl)ccc34)c2)cc1 | 97.1% | 100% | 66% | 97.8% | 85.8% | 91.9% | 109% | 94.9%
33 | COc1ccccc1NC(=O)OCC12COCN1COC2 | 102% | 117% | 102% | 101% | 92.4% | 113% | 116% | 107%
